Among the test systems are DU-145 prostate; K-562 leukemia; MALME-3M melanoma; MDA-MB-231 breast; RXF 393 renal; SF-268 CNS; SF-295 CNS; SF-539 CNS; UACC-257 melanoma; M14 melanoma; HCT-15 colon; HT29 colon; SNB-75 CNS; SNB-19 CNS; U251 CNS; PC-3 prostate; SK-MEL-5 melanoma; UACC-62 melanoma; LOX IMVI melanoma; SK-MEL-28 melanoma.
What all share (experiment): NCI-60 one-dose screen, 48 h (100 = growth as untreated, 0 = no growth, -100 = all killed)
Conditions in all cases: 10 µM unless noted

This is part of a sample that, as a whole, favours compounds with a hit. Of some 83,000 tested, about 20% had one in any assay.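 Treatment: one concentration, 48 hours, 96-well format. Scoring: percent growth, with anything below 10 considered active.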 Values without a mark were called inactive. The source made the active and inactive calls.

Turning to `CCCCCCCCCCCCCCNC(=O)Nc1ccc(Cl)c(Cl)c1`, the growth in the assay with DU-145 prostate is 40.1%; in the assay on K-562 leukemia, 100%; in the assay on MALME-3M melanoma, 22.2%; in the assay on MDA-MB-231 breast, 27.7%; with RXF 393 renal it was 24.4%; with SF-268 CNS, 46%. The growth is 18.6% in the assay on SF-295 CNS; 51.1% in the assay on SF-539 CNS; 41.4% with UACC-257 melanoma; 49.2% in the assay on M14 melanoma; 16.9% in the assay on HCT-15 colon; 46.6% in the assay on HT29 colon. Further, the growth was 53.7% in the assay with SNB-75 CNS; 56.3% in the assay on SNB-19 CNS; 19.8% with U251 CNS; 16.7% in the assay with PC-3 prostate; 51.3% with SK-MEL-5 melanoma; 33.6% in the assay with UACC-62 melanoma. The figures for the growth in the assay on LOX IMVI melanoma and in the assay with SK-MEL-28 melanoma were 7.74% (active) and 60.9%, respectively.

Consider `Brc1ccc(-c2nnc3c4[nH]ccc4ncn23)cc1`, for which the growth in the assay with DU-145 prostate is 101%; in the assay with K-562 leukemia, 79.9%; in the assay with MALME-3M melanoma it was 101%; in the assay with MDA-MB-231 breast, 44.4%; in the assay on RXF 393 renal, 107%; in the assay on SF-268 CNS it was 92.4%. Further, the growth was 96.1% in the assay with SF-295 CNS; 102% with SF-539 CNS; 109% with UACC-257 melanoma; 102% in the assay on M14 melanoma; 88.6% with HCT-15 colon; 94.9% with HT29 colon. The growth was 95.6% in the assay on SNB-75 CNS; 95.5% with SNB-19 CNS; 100% in the assay on U251 CNS; 90.6% in the assay with PC-3 prostate; 93.3% in the assay with SK-MEL-5 melanoma; 72% in the assay with UACC-62 melanoma. Further, the growth in the assay with LOX IMVI melanoma was 85.4%; with SK-MEL-28 melanoma, 114%.

`CCCC[C@@H](C=O)NC(=O)[C@H](CC(C)C)NC(=O)[C@H](CC(C)C)NC(=O)OCc1ccccc1`: the growth was -38.2% (active) in the assay with DU-145 prostate; 0.815% (active) in the assay on K-562 leukemia; -33% (active) in the assay with MALME-3M melanoma; -32.3% (active) in the assay with MDA-MB-231 breast; -63.7% (active) in the assay with RXF 393 renal; -11.9% (active) in the assay with SF-268 CNS. The growth in the assay on SF-295 CNS is -12% (active); with SF-539 CNS, -45.7% (active); with UACC-257 melanoma, 12.4%; with M14 melanoma, -35.3% (active); in the assay on HCT-15 colon, 8.85% (active); in the assay on HT29 colon it was -19.4% (active). In addition, the growth in the assay with SNB-75 CNS is -45.1% (active); in the assay with SNB-19 CNS it was 22.1%; with U251 CNS it was 5.84% (active); in the assay on PC-3 prostate it was 5.37% (active); with SK-MEL-5 melanoma it was -71% (active); in the assay with UACC-62 melanoma it was -38% (active). Further, the growth in the assay on LOX IMVI melanoma is -65.2% (active); in the assay on SK-MEL-28 melanoma, -21.7% (active).

For `COc1cc(/C=C/C(=O)/C=C/c2ccc(-n3ccnc3C)cc2)ccc1O`, the growth is 54% with DU-145 prostate; 13.2% in the assay with K-562 leukemia; 101% in the assay on MALME-3M melanoma; 97.1% in the assay with MDA-MB-231 breast; 47.8% in the assay on RXF 393 renal; 49.9% with SF-268 CNS. Also, the growth in the assay on SF-295 CNS was 84.3%; in the assay on SF-539 CNS, -0.75% (active); in the assay with UACC-257 melanoma, 89.3%; in the assay with M14 melanoma, 111%; with HCT-15 colon, 82.4%; with HT29 colon it was -42.9% (active). For the same compound, the growth was 76.4% in the assay with SNB-75 CNS; 79.3% in the assay on SNB-19 CNS; -1.61% (active) with U251 CNS; 74.2% in the assay on PC-3 prostate; 85.2% in the assay on SK-MEL-5 melanoma; 95.1% in the assay with UACC-62 melanoma. In addition, the figures for the growth in the assay on LOX IMVI melanoma and in the assay on SK-MEL-28 melanoma were -88.7% (active) and 84.1%, respectively.

With `CCCCC(CC)COC(=O)C[N+](C)(C)CCOC(c1ccccc1)c1ccccc1` (stereo not given), the growth with DU-145 prostate was 85.1%; in the assay on K-562 leukemia it was 14.6%; in the assay with MALME-3M melanoma, 30.8%; in the assay on MDA-MB-231 breast, 29.3%; with RXF 393 renal it was -4.09% (active); in the assay with SF-268 CNS it was 49%. Also, the growth in the assay with SF-295 CNS was 74.4%; in the assay with SF-539 CNS, 69.7%; in the assay on UACC-257 melanoma, 2.69% (active); with M14 melanoma, 20.3%; in the assay on HCT-15 colon, 96.2%; in the assay on HT29 colon, 28.3%. Further, the growth in the assay with SNB-75 CNS is 10.8%; in the assay on SNB-19 CNS, 40.7%; with U251 CNS it was 30.8%; in the assay on PC-3 prostate, 19.5%; with SK-MEL-5 melanoma, -79.8% (active); in the assay with UACC-62 melanoma it was -20.1% (active). Moreover, the growth was 1.39% (active) with LOX IMVI melanoma and 11.1% with SK-MEL-28 melanoma.

For `C1=C[C@H]2O[C@@H]1c1ccc3[nH]ccc3c12`, the growth with DU-145 prostate is 116%; in the assay on K-562 leukemia, 53.3%; in the assay on MALME-3M melanoma, 102%; in the assay on MDA-MB-231 breast, 93.4%; in the assay on RXF 393 renal, 92.5%; with SF-268 CNS, 104%. Further, the growth with SF-295 CNS was 103%; in the assay on SF-539 CNS it was 107%; with UACC-257 melanoma, 91.6%; with M14 melanoma, 86.3%; in the assay with HCT-15 colon it was 78.8%; in the assay with HT29 colon, 87.7%. The growth was 83.4% in the assay on SNB-75 CNS; 96.8% in the assay with SNB-19 CNS; 103% with U251 CNS; 98% in the assay on PC-3 prostate; 90.4% in the assay on SK-MEL-5 melanoma; 78.8% with UACC-62 melanoma. For the same compound, the results for the growth in the assay on LOX IMVI melanoma and in the assay on SK-MEL-28 melanoma were 100% and 94%, respectively.

With `CCN(CCNc1ccc(C)c2sc3cc(Cl)ccc3c(=O)c12)CC(C)O` (stereo not given), the growth was 82.5% in the assay with DU-145 prostate; 3.01% (active) in the assay with K-562 leukemia; 82.1% in the assay with MALME-3M melanoma; -11.8% (active) in the assay with MDA-MB-231 breast; -39.2% (active) in the assay with RXF 393 renal; 82.8% in the assay on SF-268 CNS. Further, the growth is 97.3% with SF-295 CNS; 59.4% with SF-539 CNS; -61.1% (active) in the assay with UACC-257 melanoma; -50.5% (active) with M14 melanoma; -42.8% (active) in the assay with HCT-15 colon; -28.5% (active) in the assay with HT29 colon. Besides, the growth in the assay on SNB-75 CNS was 66.5%; in the assay with SNB-19 CNS, 58.5%; in the assay on U251 CNS, 18%; in the assay on PC-3 prostate, 48.5%; in the assay with SK-MEL-5 melanoma, -98.1% (active); with UACC-62 melanoma it was -70.3% (active). In addition, the results for the growth with LOX IMVI melanoma and in the assay with SK-MEL-28 melanoma were -83.4% (active) and -64.5% (active), respectively.

Source of the values: PubChem BioAssay (NCI).
